Screens from PubChem BioAssay.
PTHR1 agonist = agonists of human PTHR1 parathyroid hormone receptor; Q03431; HEK293 GP2 PTHR1 cells, GloSensor cAMP luminescence, 1 h; Potency, µM (highest dose often 115 µM), without a hit: at the highest dose activation, usual class: activators; 0.075% of 410,000 active; further: potency means the concentration at half of the fitted maximal effect; nearly all actives have a fitted effect of over 55% in size
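HEK-293-derived GP2 cells expressing PTHR1 and a GloSensor cAMP reporter, 3,000/well, plated overnight, given luciferin plus IBMX (each 0.5 mM as added) for 1 h at 37 °C, then compound for 1 h at 37 °C. Luminescence was read after 15 min at room temperature.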
RGS4 inh = human RGS4 inhibition; Transcreener GDP fluorescence polarization, RGS4-accelerated GTP hydrolysis; Potency, µM (top dose mostly 114 µM), inactives show at the top dose activity change, negative = inhibition, hits mostly inhibitors; 0.039% of 390,000 active; further: potency means the concentration at half of the fitted maximal effect; on the % scale 0 is the no-effect control and ±100 the full control effect; nearly all actives have a fitted effect of over 75% in size
Target sequence (P49798 whole entry, looked up): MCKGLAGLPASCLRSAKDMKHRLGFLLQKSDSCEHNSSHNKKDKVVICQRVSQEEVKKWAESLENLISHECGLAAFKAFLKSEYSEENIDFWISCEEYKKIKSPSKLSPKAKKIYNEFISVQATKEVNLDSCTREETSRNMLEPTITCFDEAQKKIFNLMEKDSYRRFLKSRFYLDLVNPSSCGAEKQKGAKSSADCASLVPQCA
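MLSMR compounds (23 nl, pin-transferred) preincubated 10 min at room temperature with a 500nM (2x) first reagent, then RGS4 at 900nM (2x) plus Transcreener GDP mix added; fluorescence polarization (620/688 nm) read before and after 90 min at 30 °C.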
p53 reactivator = re-activators of mutant p53 | H1299 p53-A138V BP100-luciferase reporter, luminescence, 24 h | Potency, µM (highest dose often 92.2 µM), inactives show top-dose activity change, positive = activation, hits mostly activators | 0.063% of 320,000 active | AID 504706; further: potency means the concentration at half of the fitted maximal effect; % of control where 0% means no effect; nearly all actives have a fitted effect of over 45% in size
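p53-null H1299 cells stably carrying temperature-sensitive p53-A138V and a BP100-luciferase reporter were pinned with compounds (4-point, 1:5 series) and held 24 hrs at 37 deg C. Luminescence was read 10 min after detection reagent.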
LDHA block = LDHA (human) enzyme inhibition; P00338; purified LDHA, NADH/diaphorase-resazurin fluorescence; stronger effect = lower value; activity change, % (values are at about 110 or 230 µM); 0.15% of 480,000 active; AID 1347041; in the data active means activity change below about -30%; inconclusive means mostly about -25% to -30%;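 further: plate controls were DMSO wells for no effect and wells without enzyme for full effect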
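Human LDH5 (2 nM) was incubated with 0.06 mM NADH and 0.2 mM pyruvate for 5 min at room temperature in Tris pH 7.4. Remaining NADH was coupled through diaphorase/resazurin, and resorufin fluorescence was read at 0 and 20 min.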
BRCA1 expr act = activators of BRCA1 expression; MCF7-BRCA1-FFLuc reporter, luminescence, 48 h; response scale: scaled: vehicle 0%, 10 µM genistein 100%; 1.1% of 380,000 active; Potency, µM (highest dose often 46.1 µM), for inactives: at the highest dose activation, hits mostly activators; further: potency means the concentration at half of the fitted maximal effect; nearly all actives have a fitted effect of over 80% in size
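Luminescence from a BRCA1-driven firefly luciferase in MCF7 cells was the read-out, taken 15 min after substrate addition following 48 h compound exposure at 37 °C. Data were normalized to a 10 microM genistein control and DMSO vehicle.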
The depositor's hits bear a star; i = inactive; ? = inconclusive; . = not tested or not shown; [ ] = remark or other dose. The list is not random: actives were taken first. Their share in the collection is about 1.1%. Unless noted, the call rests on the fitted dose curve; in most records, active means well fitted curve in the direction sought with a large enough effect; inconclusive means small, poorly fitted or top-dose-only effect, or another doubt; inactive means no such curve, though single readings can be large; an effect the other way counts as inactive or inconclusive.

SMILES | PTHR1 agonist | RGS4 inh | p53 reactivator | LDHA block | BRCA1 expr act
CSc1cccc(NC(=S)NCCSc2ccc(Cl)cc2)c1 | . | . | . | -2.5 | .
COc1ccc(NC(=O)C2Cc3ccccc3O/C2=N\O)cc1 (configuration not stated) | i | 9.7% | 20.5% | -2.2 | 10µM*
CCCSC1=C(C#N)C(c2ccc(C)cc2)CC(=O)N1 (configuration not stated) | . | . | . | 3.8 | .
CNC(=O)c1sc2nc(-c3ccc(OC)cc3)cn2c1C | -25.0% | -14.9% | ? | -6.4 | ?
COc1ccc(CC(=O)N/N=C/C=C/c2ccc3c(c2)OCO3)cc1OC | i | -12.3% | -2.9% | -7.2 | -15.9%
CC(=O)Nc1ccc(OCc2ccccc2)cc1 | . | . | . | 1.0 | .
C/C(=C\c1ccccc1)C(=O)Nc1nccs1 | -4.8% | 15.2% | 0.0% | -18.0 | 3.16µM*
COc1ccc(C(=O)/C=C/c2ccc(F)cc2)c(OC(=O)c2ccccc2C)c1 | . | . | . | 12.4 | .
COc1ccccc1/C=N\NC(=O)c1ccc(COc2ccc(C)c(C)c2)o1 | -8.0% | 22.9% | . | -13.5 | 5.62µM*
C1CCC(N=C(NC23CC4CC(CC(C4)C2)C3)N2CCOCC2)CC1 | . | 7.2%[56.9 µM] | . | . | .
CN(C)S(=O)(=O)c1ccc2oc(SCC(=O)N3CCCC3=O)nc2c1 | . | . | . | -6.1 | .
CCCOc1ccc(-c2nc(SCC(=O)c3ccc(Cl)cc3)n[nH]2)cc1 | -19.9% | -38.6% | . | -6.4 | .
Cc1ccc2nc(-c3ccccc3)c(Cc3ccccc3C(F)(F)F)n2c1 | -45.0% | . | . | 3.9 | 2.51µM*
O=C(COc1ccc(Cl)cc1Br)NC(=O)NC1CCCC1 | -30.9% | -8.6% | ? | -1.7 | 12.6µM*
NC(=O)c1ccccc1NC(=O)C(=O)c1c[nH]c2ccccc12 | . | . | . | -15.0 | .
CCCC(=O)c1ccc(N2CCCCCC2)c(F)c1 | -8.9% | -13.1% | 39.8µM* | -3.2 | ?
CNc1nnc(CSc2nc3ccccc3s2)s1 | -14.4%[57.5 µM] | -6.9% | ? | -5.1 | 11.2µM*
O=C(CNS(=O)(=O)c1ccccc1)N1CCc2ccccc2C1 | -13.0% | -34.9% | 15.8% | -6.1 | 11.2µM*
CCN(CC)C(=O)c1sc2nc(-c3ccc(OC)cc3)cn2c1C | -18.3% | 5.8% | ? | -3.1 | 2.82µM*
Cc1nc(Nc2ccccc2)sc1C(=O)c1ccccc1 | i | 5.3% | 12.8% | -1.8 | 10µM*
Nc1ccc(-c2nnn(Cc3ccccc3F)n2)cc1 | -66.1% | 4.0% | . | -7.3 | 11.2µM*
Cc1ccc(Nc2nc(N)nc(CSC(=S)N3CCOCC3)n2)cc1 | -15.6%[57.5 µM] | -18.3% | 21.6% | -4.6 | 5.01µM*
Cc1cccc(C(=O)Nc2ccc3nc(SCc4ccc(I)cc4)sc3c2)c1 | . | . | . | 3.7 | .
Cc1ccc2c(CN(C)CCOc3ccc(F)cc3)cc(=O)oc2c1 | . | . | . | -32.8* | .
CCc1nc2ncc(C#N)c(N)n2n1 | . | . | . | 5.6 | .
SMILES | PTHR1 agonist | RGS4 inh | p53 reactivator | LDHA block | BRCA1 expr act
CC(C)(C)OC(=O)N/N=C\C=C\c1ccc2c(c1)OCO2 | -26.9% | 18.5% | ? | -1.2 | 7.94µM*
Cc1c(Cl)cccc1S(=O)(=O)Nc1ccc(NC(N)=O)cc1 | . | . | . | 4.3 | .
CCc1ccccc1-n1nnnc1SCC(=O)Nc1ccc2nccnc2c1 | . | . | . | 6.3 | .
COc1cccc(CCNC(=O)c2cc(COc3ccc(C)c(C)c3)on2)c1OC | -32.6% | . | . | -1.0 | 5.62µM*
COc1ccc(/C=N\NC(=O)C2=NNC(=O)C2C)cc1 (configuration not stated) | i | -19.3% | 6.9% | -4.9 | 2.82µM*
O=C(N/N=C/c1ccccc1O)C1CC(=O)N(c2ccc(Cl)cc2)C1 (configuration not stated) | -22.1% | 12.3% | 31.6µM* | 0.7 | -63.4%
Cc1ccccc1-c1nnc(SCc2ccccc2)o1 | -13.1%[57.5 µM] | 2.8% | ? | -1.3 | 10µM*
Nc1n[nH]c(C2CC2)c1N=Nc1ccc(Cl)c(Cl)c1 | i | 8.6% | 9.0% | -3.8 | 1.6%
COc1ccc2c(c1OC)C(=O)N(c1cccc(C(F)(F)F)c1)C2 | -13.4%[57.5 µM] | 0.9% | ? | -2.2 | 2.82µM*
CCc1cc(C(=O)NCc2ccccc2)no1 | i | -47.0% | . | -2.8 | .
